# Results: PubChem BioAssay (NCATS)
# Values joined by “and” are separate entries in the source; they are usually repeats but may differ in a detail not shown here. Identical values can stand only once. Results filed as inconclusive are left out. Active and inactive are the calls of the source. Unless noted, how the calls were made is not given here.
# Experiments:
# [1] = qHTS profiling for inhibitors of Plasmodium falciparum (3D7) proliferation (AID 743322);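 further: infected erythrocytes exposed to compound for 72 h before lysis; 100% = DMSO vehicle wells and 0% = 0.29 µM artemisinin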; settings: P. falciparum 3D7 proliferation; at 28.7 µM (top of the series)
# Outline: (§1)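 Erythrocytes infected with P. falciparum (0.3% parasitemia, 2.5% hematocrit) incubated with compounds 72 h at 37 C, 5% CO2. Lysis with saponin/Triton buffer containing SYBR Green I, overnight at room temperature in the dark; DNA fluorescence (485/535 nm) normalised to 0.29 uM artemisinin and DMSO.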
# [2] = qHTS profiling for inhibitors of Plasmodium falciparum (DD2) proliferation (AID 743323); settings: lower = more inhibition; at 28.7 µM (top of the series)
# Outline: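 1536-well qHTS; infected RBCs 0.3% parasitemia/2.5% Hct final; cpd 72 h 37 C 5% CO2; lysis buffer + SYBR Green I, o/n RT dark; FI 485/535; norm. to 0.29 uM artemisinin and DMSO, plate-stack corrected.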
# [3] = qHTS profiling for inhibitors of Plasmodium falciparum (HB3) proliferation (AID 743324; active means well fitted curve in the direction sought with a large enough effect; an effect the other way counts as inactive or inconclusive;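 further: 100% = DMSO vehicle wells and 0% = artemisinin-treated control wells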); settings: Plasmodium falciparum HB3 blood-stage proliferation; at 28.7 µM (top of the series)
# Outline: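 P. falciparum HB3 grown in erythrocytes (0.3% parasitemia, 2.5% hematocrit final) with compound for 72 h at 37 C, 5% CO2. Parasite DNA detected by SYBR Green after saponin/triton lysis overnight; normalized to 0.29 uM artemisinin and DMSO.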
# [4] = qHTS profiling of the MIPE4 collection as inhibitors of Plasmodium falciparum (3D7) proliferation (AID 743344);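 further: scaled between DMSO vehicle wells and 0.29 µM artemisinin as full inhibition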; settings: P. falciparum 3D7 in erythrocytes, SYBR Green DNA fluorescence, 72 h; at 28.5 µM (top of the series) unless noted
# Outline: as §1
# [5] = qHTS profiling of the MIPE4 collection as inhibitors of Plasmodium falciparum (DD2) proliferation (AID 743345); settings: P. falciparum Dd2 in erythrocytes, SYBR Green DNA, 72 h; at 28.5 µM (top of the series) unless noted
# Outline: as §1
# [6] = qHTS profiling of the MIPE4 collection as inhibitors of Plasmodium falciparum (DD2) proliferation (Rep 2) (AID 743346); settings: P. falciparum Dd2 in erythrocytes, SYBR Green DNA, 72 h; at 28.5 µM (top of the series) unless noted
# Outline: as §1
# [7] = qHTS profiling of the MIPE4 collection as inhibitors of Plasmodium falciparum (HB3) proliferation (AID 743347);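 further: plate controls were DMSO vehicle wells for no effect and artemisinin wells for full effect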; settings: P. falciparum HB3 in erythrocytes, SYBR Green DNA, 72 h; at 28.5 µM (top of the series) unless noted
# Outline: as §1
# [8] = High-throughput drug toxicity screening in the BPDCN cell line Gen2.2 (AID 1224824); settings: Gen2.2 BPDCN cells; at 45.8 µM (top of the series) unless noted;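 further: cells exposed to compounds for 48 h before reading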
# Outline: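 Gen2.2 cells, 500 per well in phenol red-free RPMI with 10% FBS, exposed to compounds 48 h at 37 C, 5% CO2; viability by CellTiter-Glo luminescence. Percent activity scaled to DMSO (100%) and 9.2 uM bortezomib final (0%).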
# [9] = High-throughput drug toxicity screening in the BPDCN cell line Cal-1 (AID 1224825); settings: Cal-1 BPDCN cell viability, qHTS; at 45.8 µM (top of the series) unless noted
# Outline: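 Cal-1 cells, 500 per well in phenol-red-free RPMI with 10% FBS, exposed to compounds for 48 hours at 37C, 5% CO2. Viability read by CellTiter-Glo luminescence; percent activity normalized to DMSO (100%) and 9.2 uM bortezomib final (0%).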
# [10] = qHTS assay for measurement of the activity of small molecule inhibitors on Zika virus induced Caspase-3 activity in human iPSC derived neural progenitor cells (hNPCs) (AID 1224857; active means well fitted curve in the direction sought with a large enough effect; an effect the other way counts as inactive or inconclusive; further: nearly all actives have a fitted effect of over 65% in size; further: potency means the concentration at half of the fitted maximal effect)
# Outline: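 Caspase-3/7 induction by a 6-hour ZIKV infection was quantified with a luminescent Caspase-Glo 3/7 reagent incubated 30 minutes at room temperature. Compounds were preincubated with hNPCs for 1 hour; inhibition was calculated against uninfected and infected control wells.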
Compound,remaining parasite growth % (stronger effect = lower value) [1],"activity, percent of control [2]","remaining proliferation (% of control), lower = more inhibition [3]","parasite growth, % of DMSO control [4]","parasite growth remaining, % of DMSO control (lower = more inhibition) [5]","parasite growth, % of control (lower = inhibition) [6]","growth, % of control [7]","cell viability, % of control (lower = more cytotoxic) [8]",viability (% of control) [9],Potency [10]
CCN1CCN(CC(=O)Nc2ccc(-c3cccc4c(=O)cc(N5CCOCC5)oc34)c3sc4ccccc4c23)CC1,-0.258%,0.865%,0.111%,5.76%,6.58%,16.5%,7.23%,1.44%,2.53%,inactive
COc1cc2ncn(-c3cc(OCc4ccccc4C(F)(F)F)c(C(N)=O)s3)c2cc1OC,18.7%,43.8%,13%,41.3%,65%,44.3%,35.9%,43.1%,4.46%,inactive
Cc1cnc(Nc2ccc(F)cc2Cl)nc1-c1c[nH]c(C(=O)N[C@H](CO)c2cccc(Cl)c2)c1,7.37%,17.2%,6.37%,7.48%,8.92%,12.8%,11.5%,4.9%,1.37%,inactive
CC(=O)Nc1sc2c(c1-c1nc3ccccc3s1)CNC2,100%,96.7%,74.7%,20.4%,15.4%,24%,10.8%,8.36%,4.86%,inactive
CC1=C(CO)C(=O)O[C@@H]([C@@H](C)[C@H]2CC[C@H]3[C@@H]4C[C@H]5O[C@]56[C@@H](O)C=CC(=O)[C@]6(C)[C@@H]4CC[C@]23C)C1,-1.7%,-0.497%,-0.146%,6.08%,7.1%,7.54%,3.14%,3.38%,1.9%,9.35 µM (active)
O=C(O)[C@H](Cc1c[nH]c2ccccc12)N1C(=O)c2ccccc2C1=O,105%,104%,85.6%,99.6% [at 57.5 µM],98.7% [at 57.5 µM],77% [at 57.5 µM],106% [at 57.5 µM],151% [at 92.2 µM],104% [at 92.2 µM],inactive
Cc1cnc(-c2cnc(NCCNc3ccc(C#N)cn3)nc2-c2ccc(Cl)cc2Cl)[nH]1,89%,90.2%,53.7%,34.7%,76.5%,40.9%,27.2%,229%,38.3%,inactive
CN1CC[C@@H](c2c(O)cc(O)c3c(=O)cc(-c4ccccc4Cl)oc23)[C@@H](O)C1,3.4%,4.17%,4.58%,8.91%,13.5%,9.93%,11.3%,7.16%,5.59%,inactive
N#CCNC(=O)c1ccc(-c2ccnc(Nc3ccc(N4CCOCC4)cc3)n2)cc1,5.35%,14%,10.2%,4.16%,12.8%,13.1%,4.94%,55.1%,32.6%,inactive
COc1cc2nccc(Oc3ccc(NC(=O)C4(C(=O)Nc5ccc(F)cc5)CC4)cc3)c2cc1OC,3.02%,14.8%,–,3.93%,10.7%,7.46%,2.54%,5.49%,5.29%,inactive
O=C(C=Cc1c(C(=O)O)[nH]c2cc(Cl)cc(Cl)c12)Nc1ccccc1,118%,103%,99.1%,–,107%,159%,188%,115%,98.9%,inactive
Cc1cn2c(-c3cn[nH]c3)cnc2c(Nc2ccc(C(=O)N3CCNCC3)cc2F)n1,19.1%,12.6%,11.9%,–,11.4%,11.4%,–,99.1%,28.2%,inactive
CN1CCN(c2cc(C(=O)Nc3ccc4c(c3)-c3c(c(C(N)=O)nn3-c3ccc(F)cc3)CC4)c(Cl)cn2)CC1,-2.46%,0.473%,-0.224%,–,7.41%,16.2%,3.51%,5.17%,3.02%,inactive
C=C1C(=CC=C2CCCC3(C)[C@@H]([C@H](C)C=CC=CC(O)(CC)CC)CC[C@@H]23)C[C@@H](O)C[C@@H]1O (stereo partly drawn),65.1%,71.5%,20.6%,–,83.6%,12.7%,–,17.9%,6.44%,inactive
Nc1ccn([C@@H]2CS[C@H](CO)O2)c(=O)n1,–,–,–,404% [at 57.5 µM],100% [at 57.5 µM],146% [at 57.5 µM],–,218% [at 92.2 µM],11% [at 92.2 µM],inactive
CCOc1cc2ncc(C#N)c(Nc3ccc(F)c(Cl)c3)c2cc1NC(=O)C=CCN(C)C,-0.461%,3.39%,0.199%,–,7.41%,9.55%,4.45%,17.3%,9.88%,inactive
CC(C)c1nn(-c2c(Cl)cccc2Cl)c2nc(Cc3ccc(OCCO)cc3)[nH]c(=O)c12,–,–,–,20.8%,62%,27.3%,–,3.64%,2.52%,inactive
CC[C@H](CO)Nc1nc(NCc2ccccc2)c2ncn(C(C)C)c2n1,–,–,19.5%,20%,–,–,–,11.9%,29.5%,inactive
CC(=O)SC[C@@H](C)C(=O)N1CCC[C@H]1C(=O)N[C@@H](Cc1ccccc1)C(=O)O,106%,103%,–,100%,102%,69.5%,111%,132%,123%,inactive
CC(C)(O)CCc1ccc(OCc2cc(-c3cccc(OC(F)F)c3)c3ncccc3c2)cc1,37.5%,37.1%,15.5%,–,93%,102%,102%,132%,75.3%,inactive
COc1c(N2C[C@@H]3CCCN[C@H]3C2)c(F)cc2c(=O)c(C(=O)O)cn(C3CC3)c12,–,–,–,53.9% and 70.8%,76.4%,31.4% and 104%,–,73.3%,71.9%,inactive
